# S1P2 antag – antagonists of human S1P2 receptor; O95136; cell-based S1P2 antagonist assay, inhibition at 5 uM; inhibition, % at 5 µM; 97,000 tested, 0.21% active; in the data active = inhibition above about 45%;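 note: CRE beta-lactamase reporter cells expressing human S1P2 stimulated with S1P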
# Target sequence (O95136 whole entry, looked up): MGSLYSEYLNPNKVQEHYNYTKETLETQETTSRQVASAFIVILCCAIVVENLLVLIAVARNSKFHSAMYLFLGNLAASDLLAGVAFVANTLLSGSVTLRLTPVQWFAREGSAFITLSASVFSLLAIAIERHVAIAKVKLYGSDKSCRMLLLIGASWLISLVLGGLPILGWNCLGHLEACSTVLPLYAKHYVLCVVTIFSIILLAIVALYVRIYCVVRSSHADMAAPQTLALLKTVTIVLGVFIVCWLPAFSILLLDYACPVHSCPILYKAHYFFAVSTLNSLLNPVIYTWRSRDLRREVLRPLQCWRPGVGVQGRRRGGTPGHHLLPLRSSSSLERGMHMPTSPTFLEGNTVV
# S1P2 agonist – agonists of human S1P2 receptor | O95136 | 97,000 tested, 0.46% active | S1P2-expressing cell line, agonist reporter read-out | AID 729 | activation, % at 4.5 µM; in the data active = activation above about 16%
# GALR2 antag – antagonists of human galanin receptor 2 (GALR2); O43603; GALR2-expressing cells, antagonist mode; inhibition, % at 4 µM; 140,000 tested, 0.39% active;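 note: cells stimulated with galanin 1-16 at roughly its EC80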
# GALR2 ag – GALR2 (human) receptor agonism; O43603; GALR2-expressing cells, agonist activation read-out; activation, % (concentration not given with the values); 140,000 tested, 0.48% active; in the data active = activation above about 5%, passing the limit was not always enough
# GALR2 ant conf – confirmation of human galanin receptor 2 (GALR2) antagonists | shares compounds with GALR2 antag | GALR2-expressing cells, antagonist mode, inhibition | inhibition, % at 4 µM | 480 tested, 60% active | AID 866;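 note: cells stimulated with galanin at about its EC80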
# BLA inh counter – counter-screen for GALR2 antagonists: beta-lactamase reporter inhibitors; 480 tested, 36% active; AID 867; CHO NFAT-BLA reporter, beta-lactamase FRET, thapsigargin-stimulated; shares compounds with GALR2 antag; inhibition, % at 4.2 µM;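 active = inhibition above the mean inhibition across tested compounds plus 3 SD, cut at about 27% in these data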
# Numbers stand for hits; - = inactive; . = no result shown. Rows were chosen to be rich in hits. Some 1.1% of all compounds tested hit in one or more screens of this group. Cut-off read from the data, not from the text of the source, unless noted: active = inhibition above about 27%; inactive = the rest.
SMILES,S1P2 antag,S1P2 agonist,GALR2 antag,GALR2 ag,GALR2 ant conf,BLA inh counter
Cn1c(=O)c(NCCc2ccccc2)c2c3c(cccc31)C(=O)c1ccccc1-2,-,-,40.4,-,38.3,41.9
CCOc1cnn(-c2cc(Oc3ccc(C)cc3)ncn2)c(=O)c1Cl,-,-,27.5,-,-,-
Cc1ccc(Cn2nc(C)c3cc(C(=O)OCC(N)=O)sc32)cc1,-,-,-,-,.,.
CCCCCOc1ccc(Br)cc1/C(C)=N/NC1=NCCN1,-,-,28.1,-,-,27.6
O=C1OCCC1Sc1nnc(-c2ccc(Br)cc2)o1 (stereo unspecified),-,-,-,-,.,.
CCOC(=O)COc1ccccc1/C=C\[N+](=O)[O-],.,.,29.8,-,43.1,30.3
O=C(NCCCn1ccnc1)c1cc2c(s1)CCCCC2,-,-,-,-,.,.
N#CC(C#N)=C1C=CC=CN1/C(=C\c1ccco1)C(=O)c1ccc(Cl)cc1,.,.,67.6,-,60.1,71.0
Cn1nc(CC(=O)Nc2ccc3c(c2)OCCO3)c2ccccc2c1=O,.,.,35.6,-,41.7,-
CC1(C)CC(=O)/C(=C\c2cccc([N+](=O)[O-])c2)C(C)(C)N1,.,.,27.3,-,33.9,-
CCn1c2ccccc2c2cc(NC(=O)c3cc(OC)c(OC)c(OC)c3)ccc21,-,-,28.7,-,42.5,67.3
CCOc1cc(-c2nc(-c3ccncc3)no2)cc(OCC)c1OCC,-,-,35.3,-,-,-
CCN(CC)S(=O)(=O)c1ccc(Cl)c(C(=O)Nc2ccc(Cl)cc2[N+](=O)[O-])c1,.,.,28.4,-,-,-
COc1ccc(NC(=O)/C(Cl)=C(/Cl)S(=O)(=O)Cc2ccccc2)cn1,104.0,-,81.7,-,92.0,92.0
CC(=O)SC(C[N+](=O)[O-])c1cn(C(C)=O)c2ccccc12 (stereo unspecified),-,-,35,-,56,-
N#Cc1c(NC(=O)/C=C/c2ccco2)sc2c1CCCC2,.,.,31.0,5.9,32.3,64.3
Cn1c(C(=O)O)c(CC(=O)Nc2ccc3c(c2)OCCO3)c2ccccc21,-,-,-,-,.,.
Cc1ccc(NC2(c3nnnn3-c3c(C)cccc3C)CCCCC2)cc1,.,.,-,-,.,.
S=C(c1ccc(-c2ccccc2Cl)o1)N1CCCCC1,.,.,-,-,.,.
Cc1onc(-c2ccccc2)c1C(=O)Nc1nc2c(s1)CCCC2,-,-,27.4,-,-,-
Cc1ccc(CNC(=O)c2ccc(N3CCCC3=O)cc2)cc1,-,-,-,-,.,.
CCOC(=O)C(O)(CC(=O)Nc1cc(F)ccc1C)C(F)(F)F (stereo unspecified),-,-,29,-,-,-
CC1(C)OC(=O)N(CCc2ccccc2)C1(C)O (stereo unspecified),.,.,31.4,-,-,-
O=C(c1ccc(S(=O)(=O)c2ccc(F)cc2)c([N+](=O)[O-])c1)N1CCCCCC1,.,.,30.7,-,37.4,-
CCc1ccc2c(c1)C1(NN=C(c3cccc4ccccc34)S1)C(=O)N2 (stereo unspecified),-,-,29.4,-,-,-
SMILES,S1P2 antag,S1P2 agonist,GALR2 antag,GALR2 ag,GALR2 ant conf,BLA inh counter
CC(C)N1C(=O)S/C(=C/c2cccnc2)C1=O,-,-,-,-,.,.
Cc1ccc(S(=O)(=O)N(C)Cc2ccc(-c3nnc4n3CCC4)cc2)cc1,-,-,-,-,.,.
Clc1cccc(Cl)c1/C=C/c1nc2ccccc2[nH]1,-,-,27.4,-,29.1,-
CCCCc1ccc(NC(=O)CSCc2cc(=O)[nH][nH]2)cc1,-,-,-,-,.,.
O=C(Nc1nccs1)c1cc2c(s1)-c1ccccc1OC2,-,-,-,-,.,.
COc1cc(NC(=O)C2CCCCC2)c(OC)cc1NC(=O)c1ccco1,-,-,-,-,.,.
CC(C)(C)c1ccc(OCC(O)CSc2ncn[nH]2)cc1 (stereo unspecified),-,-,-,-,.,.
O=S(=O)(Nc1ncccc1O)c1ccc(Cl)cc1,-,-,-,-,.,.
CCCCn1c(=NC(=O)c2ccc3c(c2)OCO3)c(C#N)cc2c(=O)n3cccc(C)c3nc21,-,-,-,-,.,.
CC(NC(=O)CN(C)Cc1nc2ccccc2c(=O)[nH]1)c1ccccc1 (stereo unspecified),-,-,35.9,-,-,-
O=S(=O)(NCc1ccncc1)c1ccc(Br)s1,.,.,36.7,-,44.0,-
N#Cc1cc(Oc2cccc3cccnc23)c(-n2nnc3ccccc32)cc1C#N,-,-,39.3,-,-,-
CC(=O)c1c(C)[nH]c(C(=O)OCC(=O)Nc2ccc(Cl)cc2[N+](=O)[O-])c1C,.,.,36,-,51,-
Cc1sc2ncnc(NCCc3ccc(S(N)(=O)=O)cc3)c2c1C,62.8,-,36.7,-,47.2,-
COc1ccc(-c2cn3nc4c(nc3n2)CCCC4)cc1,-,-,31,-,-,-
CC(C)c1cccc(C(C)C)c1NC(=O)COC(=O)c1ccc2c(c1)S(=O)(=O)c1ccccc1C2=O,.,.,-,-,.,.
O=C(NCCC1=CCCCC1)C(=O)NCC(c1ccco1)N1CCN(c2ccc(F)cc2)CC1 (stereo unspecified),.,.,-,-,.,.
Cc1ccc(NC2=Nc3ccccc3N3C2=Nc2c(c(C)nn2-c2ccccc2)C3c2ccc(O)c(O)c2)cc1 (stereo unspecified),77,-,58,-,51,69
CCC(NC(=O)Nc1nnc(C(F)(F)F)s1)(C(F)(F)F)C(F)(F)F,74.8,-,58.9,-,39.4,-
C1=C(CCNc2ncnc3c2[nH]c2ccccc23)CCCC1,.,.,47.9,-,60.6,-
Cc1ccc(-n2c(C)cc(/C=C3\NC(=O)NC3=O)c2C)c(C)c1,.,.,-,-,.,.
Cc1cc(C)c(S(=O)(=O)NCc2ccncc2)c(C)c1,47,-,31,-,35,-
O=C1[C@@H]2Cc3c([nH]c4ccccc34)[C@@H](c3ccccc3)N2C(=O)[C@@H]2Cc3c([nH]c4ccccc34)[C@@H](c3ccccc3)N12,.,.,-,-,.,.
O=C(/C=C/c1cccnc1)c1ccc(NC(=O)c2cccc(Br)c2)cc1,-,-,-,-,.,.
CC(C)CNC(=O)c1ccc(Cl)c(Cl)c1,-,-,-,-,.,.
SMILES,S1P2 antag,S1P2 agonist,GALR2 antag,GALR2 ag,GALR2 ant conf,BLA inh counter
CCCc1cc(=O)n2[nH]c(C)cc2n1,-,-,-,-,.,.
CCOC(=O)N1CCC(Nc2c(NCCCN(CC)c3cccc(C)c3)c(=O)c2=O)CC1,-,-,-,-,.,.
COc1cc(/C=C/C(=O)OCC(=O)NCc2cccs2)ccc1OCC#N,.,.,-,-,.,.
COc1ccc(S(=O)(=O)Nc2ccccc2-c2nnn(CC(=O)Nc3ccccc3OC)n2)cc1,.,.,28.4,-,-,-
Cc1nn(-c2ccccc2)c2c1C(c1ccc([N+](=O)[O-])cc1)N1C(=N2)C(=O)Nc2ccccc21 (stereo unspecified),.,.,-,-,.,.
CC(C)OCCCNc1ncnc2c1[nH]c1ccccc12,-,-,38.9,-,37.2,-
Cc1cc(C)n(-c2nc(NCC3CCCO3)c3c4c(sc3n2)COC(C)(C)C4)n1 (stereo unspecified),-,-,-,-,.,.
COC(=O)/C(=C/Nc1ccccc1)[N+](=O)[O-],-,-,-,-,.,.
O=C(NCc1cccc(C(F)(F)F)c1)C1CCN(c2ncccn2)CC1,-,-,-,-,.,.
CC(Cc1cccs1)NC(=O)Nc1ccc(F)cc1 (stereo unspecified),-,-,28.4,-,-,-
Cc1ncsc1CCSc1nc2ccccc2c(=O)n1C,-,-,-,-,.,.
O=C(CN1CCC(O)CC1)N1c2ccccc2C=Cc2ccccc21,.,.,-,-,.,.
